# Reference: ChEMBL document CHEMBL2218924, “A broad activity screen in support of a chemogenomic map for kinase signalling research and drug discovery” (Biochem J, 2013)
# Assays:
# [1] = biological target: T1, Phosphorylase b kinase gamma catalytic chain, liver/testis isoform (Homo sapiens) (UniProt P15735); conditions: at 1 µM
# T1 sequence (whole entry): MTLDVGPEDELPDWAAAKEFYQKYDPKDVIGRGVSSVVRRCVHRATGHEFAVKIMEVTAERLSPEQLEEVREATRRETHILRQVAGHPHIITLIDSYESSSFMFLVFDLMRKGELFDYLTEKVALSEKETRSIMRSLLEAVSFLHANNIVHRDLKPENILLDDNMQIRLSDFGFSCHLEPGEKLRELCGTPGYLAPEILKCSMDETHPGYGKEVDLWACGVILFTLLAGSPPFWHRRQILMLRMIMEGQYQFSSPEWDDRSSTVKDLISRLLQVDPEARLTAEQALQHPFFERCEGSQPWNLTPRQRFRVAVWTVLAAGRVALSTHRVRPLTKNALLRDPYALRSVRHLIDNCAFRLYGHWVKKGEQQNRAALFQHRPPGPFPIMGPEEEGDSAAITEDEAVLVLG
# [2] = biological target: T1, Phosphorylase b kinase gamma catalytic chain, liver/testis isoform (Homo sapiens); conditions: at 10 µM
# [3] = biological target: Serine/threonine-protein kinase pim-1 (Homo sapiens) (UniProt P11309); conditions: at 1 µM
# [4] = biological target: Serine/threonine-protein kinase pim-1 (Homo sapiens) (UniProt P11309); conditions: at 10 µM
# [5] = biological target: Serine/threonine-protein kinase pim-2 (Homo sapiens) (UniProt Q9P1W9); conditions: at 1 µM
# [6] = biological target: Serine/threonine-protein kinase pim-2 (Homo sapiens) (UniProt Q9P1W9); conditions: at 10 µM
# [7] = biological target: Serine/threonine-protein kinase pim-3 (Homo sapiens) (UniProt Q86V86); conditions: at 1 µM
# [8] = biological target: Serine/threonine-protein kinase pim-3 (Homo sapiens) (UniProt Q86V86); conditions: at 10 µM
# [9] = biological target: Serine/threonine-protein kinase PLK1 (Homo sapiens) (UniProt P53350); conditions: at 1 µM
# [10] = biological target: Serine/threonine-protein kinase PLK1 (Homo sapiens) (UniProt P53350); conditions: at 10 µM
# Serine/threonine-protein kinase PLK1 (Homo sapiens), sequence (P53350 whole entry): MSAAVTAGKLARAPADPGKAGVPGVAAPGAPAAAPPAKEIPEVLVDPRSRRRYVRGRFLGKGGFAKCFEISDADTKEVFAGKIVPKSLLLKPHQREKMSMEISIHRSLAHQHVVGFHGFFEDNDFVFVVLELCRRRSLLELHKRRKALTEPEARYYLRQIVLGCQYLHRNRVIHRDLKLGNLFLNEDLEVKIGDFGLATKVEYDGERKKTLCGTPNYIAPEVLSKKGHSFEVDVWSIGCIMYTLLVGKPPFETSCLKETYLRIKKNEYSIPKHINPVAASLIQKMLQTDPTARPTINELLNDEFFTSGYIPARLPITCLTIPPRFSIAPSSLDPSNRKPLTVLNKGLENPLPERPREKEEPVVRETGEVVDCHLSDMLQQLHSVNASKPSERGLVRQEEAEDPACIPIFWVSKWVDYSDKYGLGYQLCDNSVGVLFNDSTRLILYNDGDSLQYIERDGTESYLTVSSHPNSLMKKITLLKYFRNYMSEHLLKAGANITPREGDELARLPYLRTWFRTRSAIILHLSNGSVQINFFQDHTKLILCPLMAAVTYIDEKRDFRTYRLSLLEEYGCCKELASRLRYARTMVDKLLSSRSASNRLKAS
# Serine/threonine-protein kinase pim-1 (Homo sapiens), sequence (P11309 whole entry, looked up): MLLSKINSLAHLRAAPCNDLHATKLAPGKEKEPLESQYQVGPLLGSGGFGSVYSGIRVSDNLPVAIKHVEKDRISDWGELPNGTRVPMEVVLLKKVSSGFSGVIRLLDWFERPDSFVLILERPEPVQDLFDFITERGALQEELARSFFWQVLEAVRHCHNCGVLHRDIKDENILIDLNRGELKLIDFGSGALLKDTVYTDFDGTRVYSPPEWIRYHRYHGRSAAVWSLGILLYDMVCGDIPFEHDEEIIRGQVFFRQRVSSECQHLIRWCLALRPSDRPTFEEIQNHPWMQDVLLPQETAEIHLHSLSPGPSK
# Serine/threonine-protein kinase pim-2 (Homo sapiens), sequence (Q9P1W9 whole entry, looked up): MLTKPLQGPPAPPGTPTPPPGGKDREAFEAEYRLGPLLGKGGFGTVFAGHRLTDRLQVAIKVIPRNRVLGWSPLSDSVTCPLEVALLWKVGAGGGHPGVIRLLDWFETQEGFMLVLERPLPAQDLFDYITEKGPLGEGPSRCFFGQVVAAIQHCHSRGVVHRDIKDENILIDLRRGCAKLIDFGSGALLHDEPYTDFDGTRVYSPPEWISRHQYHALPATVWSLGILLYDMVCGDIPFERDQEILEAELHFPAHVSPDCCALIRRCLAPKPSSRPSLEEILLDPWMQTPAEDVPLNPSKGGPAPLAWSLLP
SMILES,residual activity [1] [%],residual activity [2] [%],residual activity [3] [%],residual activity [4] [%],residual activity [5] [%],residual activity [6] [%],residual activity [7] [%],residual activity [8] [%],residual activity [9] [%],residual activity [10] [%]
Oc1ccc(Nc2nc(-c3ccc(Cl)cc3)cs2)cc1,129,130,77,52,126,82,93,97,97,90
O=C1NC(=O)c2c1c1c3ccccc3[nH]c1c1[nH]c3cc(Br)ccc3c21,114,71,28,13,27,6,29,14,90,90
COc1ccc(S(=O)(=O)N(CCO)c2ccccc2CN(C)C/C=C/c2ccc(Cl)cc2)cc1,116,83,96,73,143,137,86,82,76,72
O=C1NC(=O)c2cc(Nc3ccc(F)cc3)c(Nc3ccc(F)cc3)cc21,93,86,49,11,91,31,94,93,95,69
CCC(=O)Nc1ccc2ncnc(Nc3cccc(Br)c3)c2c1,90,108,80,86,104,94,92,85,93,71
C[C@@H](N)[C@H]1CC[C@H](C(=O)Nc2ccncc2)CC1,101,93,126,115,118,121,98,99,107,105
CCOc1cc2ncnc(Nc3cccc(Br)c3)c2cc1OCC,92,108,65,57,92,79,96,94,80,81
O=Nc1c(-c2c(O)[nH]c3ccccc23)[nH]c2ccccc12,25,12,76,47,68,38,94,90,83,103
O=c1c2ccccc2[nH]c(=S)n1CCN1CCC(=C(c2ccc(F)cc2)c2ccc(F)cc2)CC1,103,105,89,105,75,133,98,99,104,68
O=C1Nc2ccccc2/C1=C1/Nc2ccccc2/C1=N\OCCC(O)CO (stereo not given),21,5,58,11,98,44,75,64,72,75
Cc1nc(-c2ccccc2)c(-c2ccncc2)o1,109,95,78,60,121,117,93,99,92,93
COc1cc2ncnc(Nc3ccc(Oc4ccccc4)cc3)c2cc1OC,95,123,81,132,135,142,95,93,74,72
O=C(Nc1cccc(Nc2nccc(Nc3cccc(C(F)(F)F)c3)n2)c1)C1CC1,94,80,66,64,110,119,104,104,78,74
CO[C@H]1C[C@@H]2CC[C@@H](C)[C@@](O)(O2)C(=O)C(=O)N2CCCC[C@H]2C(=O)O[C@H]([C@H](C)C[C@@H]2CC[C@@H](O)[C@H](OC)C2)CC(=O)[C@H](C)/C=C(\C)[C@@H](O)[C@@H](OC)C(=O)[C@H](C)C[C@H](C)/C=C/C=C/C=C/1C,94,116,105,141,110,142,97,93,75,66
O=C1NC(=O)/C(=C\c2ccc3nccnc3c2)S1,90,50,42,10,75,22,61,14,80,64
CC#CC(=O)Nc1cc2c(Nc3ccc(F)c(Cl)c3)ncnc2cn1,92,105,88,101,82,109,91,91,98,81

SMILES,residual activity [1] [%],residual activity [2] [%],residual activity [3] [%],residual activity [4] [%],residual activity [5] [%],residual activity [6] [%],residual activity [7] [%],residual activity [8] [%],residual activity [9] [%],residual activity [10] [%]
O=C1NC(=O)/C(=C/c2ccc3c(c2)OC(F)(F)O3)S1,85,94,37,5,58,10,88,41,101,61
Oc1n[nH]c2nnc(-c3c(-c4ccccc4)nn4ccccc34)cc12,116,111,84,89,123,84,85,84,75,83
COc1ccc(CNc2nc(N(CCO)CCO)nc3c2ncn3C(C)C)cc1,122,88,87,69,134,130,87,88,69,58
Nc1n[nH]c2nnc(-c3c(-c4ccccc4)nn4ccccc34)cc12,104,98,98,85,123,74,88,83,78,92
CC[n+]1c(/C=C/N(C)c2ccccc2)n(-c2ccccc2)c2ccc(-c3nc4ccccc4s3)cc21,93,63,94,85,101,136,105,107,123,90
CNc1cc2c(Nc3cccc(Br)c3)ncnc2cn1,104,107,64,42,86,88,96,81,99,94
Cn1cnc2cc3c(Nc4cccc(Br)c4)ncnc3cc21,95,98,75,63,84,97,92,88,105,82
CN(C)c1ccc(/C=C2\C(=O)Nc3ccccc32)cc1,98,85,77,93,92,112,106,91,88,76
Cn1nc2c3c(cccc31)C(=O)c1ccccc1-2,102,84,71,45,91,44,80,66,81,77
Cc1nc2cc3nc(-c4cccs4)cnc3cc2n1C,94,111,100,101,90,121,101,102,118,85
O=[N+]([O-])c1ccc(-c2nc(-c3ccc(F)cc3)c(-c3ccncc3)[nH]2)cc1,98,91,99,85,127,139,86,95,88,80
O=C(O)c1ccc2c3c1cccc3c(=O)n1c3ccccc3nc21,95,72,58,23,14,0,15,1,92,94
CO[C@H]1[C@@H](OC)C[C@H](C)[C@@H](OC)C2=CC(=O)C=C(NC(=O)/C(C)=C/C=C/[C@H](OC)[C@@H](OC(N)=O)/C(C)=C/[C@@H]1C)C2=O,97,100,85,93,99,129,98,96,86,70
Nc1cccc(-c2cc3c(Oc4cccc(O)c4)ncnc3[nH]2)c1,120,91,75,34,118,84,86,91,78,83
O=C1c2ccccc2-[n+]2ccc3c([nH]c4ccccc43)c21,108,99,110,91,144,130,81,74,75,74
O=C1Nc2cc(Br)ccc2/C1=C1/Nc2ccccc2/C1=N\O,55,24,67,78,106,85,78,81,79,81
